Each structure is given as a SMILES string. For part of these data: Results with a measured potency or affinity are listed apart. Activity calls are given as the source filed them.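 Rule for the calls, unless noted: active = compound raising the membrane signal above positive-control mean plus 3 SD in both repeats, and a primary screen hit; inactive = the rest.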

For assay [1], the system named is TRPC4 beta (transient receptor potential cation channel C4), mouse. The assay can be described thus: activators of mouse TRPC4 channel, confirmation, cell-based, Fluo4 calcium, HEK293 TRPC4beta/mu-opioid, duplicates, 10 µM (AID 2426;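 active = fluorescence ratio normalized to control raised more than 50% in primary screen plus both repeat runs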;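 for activation: percent rise of integrated ratio over buffer wells lacking compound which define 0%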). The note with it: Fluo4 calcium fluorescence, at 10 µM; hits give high values.
Assay [2] concerns transient receptor potential cation channel C4 beta (TRPC4), mouse. The assay can be described thus: activators of mouse TRPC4 channel, confirmation, cell-based, second round, Fluo4, HEK293 TRPC4beta/mu-opioid, 1 µM (AID 2461;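 active = primary screen active and over 50% activation in each of two duplicate runs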). The note with it: Fluo4 calcium fluorescence, at 1 µM; hits give high values.
In assay [3] the test system is TRPC4 (transient receptor potential cation channel C4 beta), mouse. The assay can be described thus: positive allosteric modulators of mouse TRPC4, confirmation, cell-based, second round, Fluo-4, HEK293 TRPC4beta/mu-opioid, 1 µM (AID 2554;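 active = primary screen hit whose fluorescence ratio, in both repeats, exceeds the weak agonist control mean by 3 SD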). The settings on record: DAMGO EC20, Fluo-4 calcium flux, at 1 µM; hits give high values. On the technique in general: Calcium flux is commonly read through the fluorescence of an indicator in the cells.

For assay [4], the system named is TRPC4 beta (transient receptor potential cation channel C4), mouse. The assay can be described thus: positive allosteric modulators of mouse TRPC4, confirmation, cell-based, Fluo-4, HEK293 TRPC4beta/mu-opioid (AID 2555;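 active = primary screen hit whose calcium fluorescence ratio, in both repeats, exceeds the weak agonist control mean by 3 SD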). The settings on record: DAMGO EC20, Fluo-4 calcium flux, at 10 µM; hits give high values.
Assay [5] concerns the target Short transient receptor potential channel 4 (Mus musculus) (UniProt Q9QUQ5). The assay can be described thus: inhibitors of mouse TRPC4 channel, confirmation, cell-based, Fluo4, HEK293 TRPC4beta/mu-opioid (AID 2636;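 active = calcium signal cut by more than 3 SD below the full-agonist control yet still positive, in both repeats and the earlier primary screen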). The note with it: DAMGO, Fluo4 calcium flux, at 10 µM; hits give high values.
Assay [6] has the same target. The assay can be described thus: inhibitors of mouse TRPC4 channel, confirmation, cell-based, second round, Fluo4, HEK293 TRPC4beta/mu-opioid, 1 µM (AID 2637;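 active = calcium signal ratio cut to more than 3 SD under the fully stimulated control mean yet still positive, in both repeats and the primary screen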). The settings on record: Fluo4 calcium flux, DAMGO, at 1 µM; hits give high values.
For assay [7] the target is unchanged. The assay can be described thus: mouse TRPC4 channel activators, dose response, cell-based, HEK293 TRPC4/mu-opioid, Fluo-4 calcium (AID 434937;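 active = primary screen activator hit with a dose response curve and TRPC4 channel activation at any tested dose; inactive = no activation, no dose response, or not a primary hit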).
The target is the same in assay [8]. The assay can be described thus: TRPC4 positive allosteric modulators, dose response, cell-based, HEK293 TRPC4/mu-opioid, Fluo-4 calcium, EC20 DAMGO (AID 434941;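 active = earlier screen potentiator hit that boosts the TRPC4 ion channel at some dose, with a dose response; inactive = no potentiation, no dose response, or not a prior hit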;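 note: calcium entry triggered by an EC20 dose of DAMGO at the co-expressed mu-opioid receptor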).
For assay [9] the target is unchanged. The assay can be described thus: mouse TRPC4 channel inhibitors, dose response, cell-based, HEK293 TRPC4/mu-opioid, Fluo-4 calcium (AID 434942;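 active = primary screen inhibitor hit that blocks the TRPC4 channel at some tested dose, yielding a dose curve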).
Assay [10] deals with Short transient receptor potential channel 6 (Mus musculus) (UniProt Q61143). The assay is described as follows: inhibition of mouse TRPC6 channel, confirmation, selectivity assay for TRPC4 inhibitor project, cell-based, HEK293, membrane potential dye, duplicate (AID 434948;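 active = active in primary screen and both duplicates, each dropping signal beyond three positive-control SD with fluorescence still positive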). The note with it: HEK293 TRPC6, membrane potential dye fluorescence, at 10 µM, stimulated with maximal-effect acetylcholine; hits give high values.

Assay [11] has the same target. The assay can be described thus: activation of mouse TRPC6 channel, confirmation, selectivity assay for TRPC4 activator project, cell-based, HEK293, membrane potential dye, duplicate (AID 434950;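 active = membrane potential signal rise above negative control mean plus 3 SD in both duplicates, also active in the earlier TRPC4 screen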;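 for activation: 0% = buffer only wells and 100% = acetylcholine maximal-effect wells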). The settings on record: HEK293 TRPC6, membrane potential fluorescence, at 10 µM; hits give high values.
The target is the same in assay [12]. The assay is described as follows: TRPC6 potentiation by TRPC4 potentiator hits, confirmation, selectivity assay for TRPC4 potentiator project, HEK293 cells, membrane potential dye, duplicate (AID 434952). The note with it: HEK293 TRPC6, membrane potential dye fluorescence, at 10 µM, maximal acetylcholine added after compound; hits give high values.
Assay [13] concerns the target Short transient receptor potential channel 4 (Mus musculus) (UniProt Q9QUQ5). The assay is described as follows: calcium flux activators in TRPC4/5HT1a cells, counter-screen for TRPC4 activator project, cell-based, second counter screen, HEK293 TRPC4/5HT1a, Fluo-4 (AID 434977;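 active = calcium signal rise above buffer-control mean plus 5 SD in both duplicates, and also a hit in the primary screen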;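 for activation: plate controls were assay buffer for no effect and maximal serotonin response for full effect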). The settings on record: Fluo-4 calcium flux, at 10 µM; hits give high values.
A short description of assay [14]: calcium flux inhibitors in TRPC4/5HT1a cells, confirmation, counter-screen for TRPC4 inhibitor project, cell-based, second counter screen, HEK293 TRPC4/5HT1a, Fluo-4 (AID 434978;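 active = primary screen active whose calcium signal fell more than 3 SD beyond the full-serotonin control mean in both duplicate plates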;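 note: serotonin given first at submaximal then at maximal dose after compound preincubation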). The note with it: Fluo-4 calcium flux, at 10 µM, serotonin added to trigger calcium flux; hits give high values.
In assay [15] the test system is TRPC4 (mouse), co-expressed with 5HT1a in HEK293. The assay is described as follows: calcium flux potentiators in TRPC4/5HT1a cells, confirmation, counter-screen for TRPC4 potentiator project, cell-based, second counter screen, HEK293 TRPC4/5HT1a, Fluo-4 (AID 434979;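 active = signal rise over 3 SD above mean of control wells given weak agonist, in both repeats and first screen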). The note with it: Fluo-4 calcium flux, at 10 µM, serotonin added at its EC20 dose; hits give high values.

Assay [16] in a line: calcium flux activation in mu-opioid HEK293 cells, confirmation, counter-screen for TRPC4 activator project, cell-based, HEK293 mu-opioid receptor line (AID 449723;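 active = hit in primary screen, with calcium signal over 5 SD above buffer well mean in both duplicates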;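 note: counter screen cells carry the mu-opioid receptor alone and lack TRPC4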). The settings on record: Fluo-4 calcium fluorescence, at 10 µM; hits give high values.
Assay [17] is described as follows: calcium flux enhancement in mu-opioid HEK293 cells, confirmation, counter-screen for TRPC4 allosteric potentiator project, cell-based, HEK293 mu-opioid receptor line (AID 449724;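 active = calcium signal rise more than 3 SD above the low-dose agonist control mean, in both duplicate plates and the primary screen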;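 note: HEK293 cells carrying mu-opioid receptor only with no TRPC4 channel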). The settings on record: Fluo-4 calcium flux, at 10 µM, compound added before EC20 DAMGO stimulus; hits give high values.

Short transient receptor potential channel 6 (Mus musculus), sequence (Q61143 whole entry, looked up): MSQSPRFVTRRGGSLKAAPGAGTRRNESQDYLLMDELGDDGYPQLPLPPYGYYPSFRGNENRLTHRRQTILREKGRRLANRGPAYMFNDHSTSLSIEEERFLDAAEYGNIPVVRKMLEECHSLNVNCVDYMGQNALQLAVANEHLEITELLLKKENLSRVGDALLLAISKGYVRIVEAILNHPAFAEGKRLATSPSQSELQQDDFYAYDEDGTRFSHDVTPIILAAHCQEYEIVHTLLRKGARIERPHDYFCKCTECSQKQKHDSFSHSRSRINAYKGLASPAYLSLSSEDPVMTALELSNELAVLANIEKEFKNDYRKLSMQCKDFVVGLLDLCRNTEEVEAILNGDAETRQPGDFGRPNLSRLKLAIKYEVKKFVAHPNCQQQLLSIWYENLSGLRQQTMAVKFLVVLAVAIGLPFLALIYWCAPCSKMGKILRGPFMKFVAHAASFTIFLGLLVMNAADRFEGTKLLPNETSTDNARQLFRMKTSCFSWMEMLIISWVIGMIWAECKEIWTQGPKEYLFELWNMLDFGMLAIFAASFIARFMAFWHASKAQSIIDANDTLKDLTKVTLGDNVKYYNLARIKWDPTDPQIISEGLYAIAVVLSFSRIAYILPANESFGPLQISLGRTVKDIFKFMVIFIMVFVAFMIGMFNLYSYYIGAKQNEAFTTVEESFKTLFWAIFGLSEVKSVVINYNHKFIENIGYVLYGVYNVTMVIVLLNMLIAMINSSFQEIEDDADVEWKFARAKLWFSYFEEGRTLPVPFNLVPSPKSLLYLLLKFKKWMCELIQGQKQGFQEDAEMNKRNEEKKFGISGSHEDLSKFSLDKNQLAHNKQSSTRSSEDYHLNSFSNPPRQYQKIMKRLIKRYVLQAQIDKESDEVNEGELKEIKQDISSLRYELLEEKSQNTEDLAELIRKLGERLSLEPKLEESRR
Short transient receptor potential channel 4 (Mus musculus), sequence (Q9QUQ5 whole entry, looked up): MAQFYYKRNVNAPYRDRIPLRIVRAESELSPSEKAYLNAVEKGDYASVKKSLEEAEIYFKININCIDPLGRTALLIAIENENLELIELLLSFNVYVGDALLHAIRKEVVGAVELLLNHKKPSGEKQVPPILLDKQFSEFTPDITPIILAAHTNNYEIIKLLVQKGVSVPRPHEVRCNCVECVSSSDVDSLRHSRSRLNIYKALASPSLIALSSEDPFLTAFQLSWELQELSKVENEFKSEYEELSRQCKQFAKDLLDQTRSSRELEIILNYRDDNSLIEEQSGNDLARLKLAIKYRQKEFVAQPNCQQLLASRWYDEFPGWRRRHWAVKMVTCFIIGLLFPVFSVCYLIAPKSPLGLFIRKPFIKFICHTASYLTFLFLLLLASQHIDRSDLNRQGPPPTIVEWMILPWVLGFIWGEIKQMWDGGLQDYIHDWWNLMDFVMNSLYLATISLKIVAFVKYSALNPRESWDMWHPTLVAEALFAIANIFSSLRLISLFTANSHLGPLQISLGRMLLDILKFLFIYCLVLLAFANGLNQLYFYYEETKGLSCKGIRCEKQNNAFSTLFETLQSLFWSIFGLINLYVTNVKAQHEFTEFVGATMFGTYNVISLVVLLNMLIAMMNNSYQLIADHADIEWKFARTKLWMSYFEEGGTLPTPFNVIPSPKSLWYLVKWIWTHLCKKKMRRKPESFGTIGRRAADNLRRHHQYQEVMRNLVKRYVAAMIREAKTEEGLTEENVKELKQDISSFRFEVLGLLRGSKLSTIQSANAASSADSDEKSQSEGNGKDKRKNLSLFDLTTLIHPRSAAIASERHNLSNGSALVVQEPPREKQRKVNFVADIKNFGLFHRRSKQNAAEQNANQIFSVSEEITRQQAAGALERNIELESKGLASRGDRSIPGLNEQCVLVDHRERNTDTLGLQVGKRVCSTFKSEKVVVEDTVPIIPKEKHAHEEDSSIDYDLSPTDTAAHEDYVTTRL

Consider `Cc1oc(-c2cccc(F)c2)nc1CN(Cc1ccccc1)C[C@@H]1CCC(=O)N1`, for which the outcome in assay [1], in [2], in [3], in [4], in assay [5] and in assay [6] was inactive. Further, the outcome in [7], in assay [8], in assay [9], in assay [10], in assay [11] and in assay [12] was inactive. The outcome in assay [13], in assay [14], in [15], in assay [16] and in assay [17] was inactive.

Turning to `O=S(=O)(c1ccc(Oc2ccc(Br)cc2)cc1)N1CCOCC1`, the result in [1], in [2], in assay [3], in [4], in assay [5] and in assay [6] was inactive. The outcome in assay [7], in assay [8], in assay [9], in assay [10], in [11] and in assay [12] was inactive. In addition, the outcome in [13], in [14], in assay [15], in assay [16] and in [17] was inactive.

Regarding `CC(=O)c1c(O)c(C)c(O)c2c1OC1=CC(=O)C(C(C)=O)C(=O)[C@@]12C` (stereo not given in full), the activation in [1] is 246% (active); in [13], 20.7% (active); in assay [16], 43.3% (active). Further, the outcome in assay [2], in assay [3], in assay [4], in assay [5], in [6] and in assay [7] was inactive. In addition, the result in assay [8], in assay [9], in assay [10], in [11], in [12] and in assay [14] was inactive. The result in assay [15] and in assay [17] was inactive.

Take `CCOc1ccc(CN2CCCC(CNC(=O)c3ccc(F)cc3)C2)cc1CO` (stereo not given): the result in assay [1], in assay [2], in assay [3], in [4], in [5] and in [6] was inactive. Further, the result in [7], in assay [8], in assay [9], in assay [10], in assay [11] and in assay [12] was inactive. In addition, the result in [13], in assay [14], in assay [15], in assay [16] and in assay [17] was inactive.

Take `CCSc1ccccc1C(=O)NCCc1ccccc1`: the result in [1], in assay [2], in assay [3], in [4], in assay [5] and in assay [6] was inactive. The result in assay [7], in assay [8], in assay [9], in assay [10], in [11] and in assay [12] was inactive. In addition, the result in [13], in assay [14], in [15], in assay [16] and in [17] was inactive.

With `c1ccc(CN2CCN(c3nc4ccccc4s3)CC2)cc1`, the result in assay [1], in [2], in [3], in [5], in assay [6] and in assay [7] was inactive. Also, the result in [8], in [9], in assay [10], in assay [11], in assay [12] and in assay [13] was inactive. The result in [14], in assay [16] and in assay [17] was inactive. Besides, the results for the potentiation in assay [4] and in assay [15] were 9% (active) and 14.8% (active), respectively.

One may read the inhibition as the drop in the measured response relative to a control, in per cent. `COc1cc(/C=C2\C(=N)N3N=C(S(C)(=O)=O)SC3=NC2=O)ccc1OC(=O)c1cccs1`: the result in assay [1], in [2], in [3], in assay [4], in assay [6] and in assay [7] was inactive. The result in assay [8], in [9], in [10], in assay [11], in assay [12] and in assay [13] was inactive. For the same compound, the result in [14], in assay [15], in assay [16] and in assay [17] was inactive. Moreover, the inhibition in assay [5] is 86% (active).

Consider `COc1cc(/C=C/C(=O)OCC(=O)Nc2c(C)n(C)n(-c3ccccc3)c2=O)ccc1OCC#N`, for which the outcome in [1], in [2], in assay [3], in [4], in assay [5] and in assay [6] was inactive. The result in [7], in assay [8], in [9], in assay [10], in [12] and in assay [13] was inactive. In addition, the result in [14], in [15], in assay [16] and in assay [17] was inactive. Also, the activation in assay [11] was 39.5% (active).

For `CC(=O)Nc1ccc(CN2CCCC(CO)(Cc3ccccc3C)C2)cc1` (stereo not given), the outcome in assay [1], in assay [2], in assay [3], in [4], in assay [5] and in assay [6] was inactive. In addition, the outcome in [7], in assay [8], in assay [9], in assay [10], in [11] and in assay [12] was inactive. Moreover, the result in assay [13], in assay [14], in [15], in [16] and in assay [17] was inactive.

For `O=C(c1ccncc1)N1c2ccccc2Sc2ccccc21`, the result in assay [1], in [2], in assay [3], in assay [4], in assay [5] and in [6] was inactive. The result in [7], in assay [8], in assay [9], in assay [10], in assay [11] and in assay [12] was inactive. The result in assay [13], in [14], in [15], in [16] and in [17] was inactive.

Turning to `OCCNCc1cc(Br)ccc1OCc1ccccc1`, the outcome in [1], in assay [2], in assay [3], in [4], in [5] and in [6] was inactive. The result in [7], in assay [8], in assay [9], in [10], in assay [11] and in [12] was inactive. Also, the result in assay [13], in assay [14], in assay [15], in [16] and in assay [17] was inactive.

Regarding `CC1CN(c2nc3c(c(=O)n(Cc4ccc(Cl)c(Cl)c4)c(=O)n3C)n2C)CC(C)O1` (stereo not given), the outcome in assay [1], in assay [2], in assay [3], in assay [5], in [6] and in assay [7] was inactive. The result in assay [8], in [9], in assay [10], in assay [11], in assay [12] and in assay [13] was inactive. Also, the result in assay [14], in [16] and in assay [17] was inactive. Moreover, the potentiation in assay [4] is 13% (active); in assay [15] it was 26.4% (active).

For the compound `CSCC(C)N1CCC(CO)(CCCc2ccccc2)CC1` (stereo not given), the outcome in assay [1], in assay [2], in assay [3], in [4], in assay [5] and in [6] was inactive. Besides, the outcome in assay [7], in assay [8], in assay [9], in assay [10], in assay [11] and in [12] was inactive. Moreover, the outcome in assay [13], in [14], in assay [15], in assay [16] and in [17] was inactive.

`Cc1ccc(-n2c(SCc3cc(=O)n4ccsc4n3)nnc2-c2cccnc2)c(C)c1`: the outcome in assay [1], in assay [2], in [3], in assay [4], in [5] and in assay [6] was inactive. Also, the result in [7], in [8], in assay [9], in assay [10], in assay [11] and in assay [12] was inactive. The result in assay [13], in assay [14], in assay [15], in assay [16] and in assay [17] was inactive.

Take `Cc1ccccc1-n1c(=O)c2c(n3cnnc13)-c1ccccc1CC21CCCCC1`: the outcome in assay [1], in assay [2], in assay [3], in [4], in assay [5] and in assay [6] was inactive. Besides, the outcome in assay [7], in assay [8], in [9], in assay [10], in [11] and in [12] was inactive. Moreover, the outcome in assay [13], in [14], in assay [16] and in [17] was inactive. For the same compound, the potentiation in assay [15] is 10.5% (active).

Source of the values: PubChem BioAssay.
